# Data: PubChem BioAssay (NCI)
# About 83,000 compounds went through this panel and 20% of them were active in at least one assay; those are over-represented in the sample as a whole.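 Note: values are percent growth. 100 is the growth of untreated cells, values between 100 and 0 indicate rising inhibition; between -100 and 0 indicates cell death.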 Unmarked numbers belong to inactive results. The source made the active and inactive calls. How the source made its calls: active means growth percent below 10; inactive means the rest.
# What was measured:
# Assay in all cases: NCI-60 one-dose screen, 48 h (100 = growth as untreated, 0 = no growth, -100 = all killed)
# Conditions in all cases: 10 µM unless noted
# [1] = tested on: SR leukemia
# [2] = tested on: RPMI-8226 leukemia
# [3] = tested on: OVCAR-8 ovarian
# [4] = tested on: OVCAR-5 ovarian
# [5] = tested on: OVCAR-4 ovarian
# [6] = tested on: IGROV1 ovarian
# [7] = tested on: OVCAR-3 ovarian
# [8] = tested on: HS 578T breast
# [9] = tested on: NCI/ADR-RES ovarian
# [10] = tested on: SK-OV-3 ovarian
SMILES,growth [1],growth [2],growth [3],growth [4],growth [5],growth [6],growth [7],growth [8],growth [9],growth [10]
COc1ccc(-c2cc(=O)[nH]c3c(OC)c4ccccc4c(OC)c23)cc1,-14% (active),4.21% (active),33.3%,36.3%,30.8%,32.8%,-43.2% (active),-6.69% (active),3.17% (active),
COc1ccc(/C=C2\CN(C(=O)CCN3CCC(=NO)CC3)C/C(=C\c3ccc(OC)cc3)C2=O)cc1,2.16% (active),-11.1% (active),19.6%,-4.94% (active),,-14.1% (active),6.9% (active),6.95% (active),11.3%,68%
COc1cc2nc3cc([N+](=O)[O-])ccc3c(NCCCNCC(C)(C)O)c2cc1OC,5.93% (active),-9.27% (active),-45% (active),-3.65% (active),-37.2% (active),-18% (active),-60.3% (active),-18.6% (active),87.6%,
Cc1sc2nc3[nH]/c(=C\c4ccc(Cl)cc4)c(=O)n3c(=O)c2c1C,86.6%,97.1%,103%,81.7%,,107%,107%,111%,107%,105%
OCC1C2C=CC(C2)C1CO (stereo not given),78.7%,97%,98.6%,101%,,101%,107%,104%,104%,175%
CN(CC(=O)N(Cc1ccc(C2CCCCC2)cc1)c1ccc(C(=O)NO)cc1)S(=O)(=O)c1c(F)c(F)c(F)c(F)c1F,-4.55% (active),62.8%,49.8%,104%,84.4%,28.6%,81.7%,91.6%,90.2%,
Cc1cc(Cl)ccc1Nc1nc(C(F)(F)F)ccc1C(=O)N/N=C/c1ccc(F)cc1,-30.8% (active),-41.5% (active),23.1%,18.6%,,8.97% (active),9.84% (active),4.52% (active),10.5%,21.3%
N=S(=O)(NC(=O)c1ccc(Cl)cc1Cl)c1ccc(Br)s1 (stereo not given),75%,86.5%,90.9%,119%,,-1.49% (active),105%,87.3%,91.3%,96.4%
O=C1OC2C(I)C3CC2C1C3c1ccccc1 (stereo not given),86.8%,106%,112%,93%,,111%,120%,143%,101%,116%
CC[C@]12C=CCN3CC[C@@]4(c5ccc(OC)cc5N(C)[C@H]4[C@@](O)(C(=O)OC)[C@@H]1OC(=O)CCC(=O)N[C@@H](Cc1c[nH]c4ccccc14)C(=O)OC)[C@@H]32,-43.1% (active),-33.4% (active),93.9%,90.8%,89.9%,101%,86.4%,79.4%,105%,
COc1c(Cl)cc(Cl)cc1Cl,101%,118%,112%,121%,,97.4%,109%,87.8%,112%,107%
C/C(=C(/c1ccc(O)cc1)c1ccc(Cl)cc1)c1ccccc1,-27.9% (active),-45.9% (active),-53% (active),-85.3% (active),-97.4% (active),-73.1% (active),-92.5% (active),-37.6% (active),-71% (active),
O=[N+]([O-])c1cccc(-c2nc3sccn3c2-c2ccnc(NCCCNS(=O)(=O)c3cccc(F)c3)n2)c1,13.2%,-32.5% (active),-5.3% (active),66.2%,,3.18% (active),-2.65% (active),31.2%,-20.8% (active),44.6%
O=c1[nH]c(-c2ccccn2)nc2sc3c(c12)CCCCC3,27.3%,40.2%,36.1%,72.1%,,45.1%,40.3%,81.7%,15.1%,53%
CN1CCN(Cc2ccc(NC(=O)c3cncc(C#Cc4cnc(N)c5cccnc45)c3)cc2C(F)(F)F)CC1,15.4%,18.5%,29.5%,12.5%,,7.64% (active),34.6%,-2.09% (active),87%,-10.9% (active)
